Measurements as given in PubChem BioAssay (NCI).
Compounds without any hit were thinned out: in the full panel of roughly 83,000, 20% have a hit.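 Step 1: grow cells in 96-well plates. Step 2: add test compound at a single concentration. Step 3: incubate 48 h. Step 4: record percent growth.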 The source made the active and inactive calls. Rule for the calls: active = growth percent below 10; inactive = the rest.

Key:
Assay in all cases: NCI-60 one-dose screen, 48 h (100 = growth as untreated, 0 = no growth, -100 = all killed)
Conditions in all cases: 10 µM
786-0 renal = system: 786-0 renal
SN12C renal = system: SN12C renal
TK-10 renal = system: TK-10 renal
ACHN renal = system: ACHN renal
CAKI-1 renal = system: CAKI-1 renal
A498 renal = system: A498 renal
RPMI-8226 leukemia = system: RPMI-8226 leukemia
OVCAR-8 ovarian = system: OVCAR-8 ovarian
OVCAR-5 ovarian = system: OVCAR-5 ovarian
OVCAR-4 ovarian = system: OVCAR-4 ovarian
SK-OV-3 ovarian = system: SK-OV-3 ovarian
OVCAR-3 ovarian = system: OVCAR-3 ovarian
NCI/ADR-RES ovarian = system: NCI/ADR-RES ovarian
T-47D breast = system: T-47D breast
BT-549 breast = system: BT-549 breast
MDA-MB-435 melanoma = system: MDA-MB-435 melanoma
MCF7 breast = system: MCF7 breast
HCT-116 colon = system: HCT-116 colon
HCC-2998 colon = system: HCC-2998 colon
KM12 colon = system: KM12 colon

Measured: growth

O=C(/C=C/c1ccc(Cl)cc1)c1nc2ccccc2n1Cc1ccc(Br)cc1
inactive: 786-0 renal 38.9% | SN12C renal 52.9% | TK-10 renal 93.7% | ACHN renal 51.1% | CAKI-1 renal 57.4% | A498 renal 115% | OVCAR-8 ovarian 66% | OVCAR-5 ovarian 89.9% | OVCAR-4 ovarian 68.5% | SK-OV-3 ovarian 94.7% | OVCAR-3 ovarian 38.2% | NCI/ADR-RES ovarian 62.6% | T-47D breast 28% | BT-549 breast 37.2% | MDA-MB-435 melanoma 54.2% | HCT-116 colon 33.1% | HCC-2998 colon 65.3% | KM12 colon 67.6%
active: RPMI-8226 leukemia -13.4% | MCF7 breast 9.41%

C=CC[Se]C(=O)c1ccc(C(=O)[Se]CC=C)s1
active: 786-0 renal -96.3% | SN12C renal -55.8% | TK-10 renal -80% | ACHN renal -45.6% | CAKI-1 renal -83.9% | A498 renal -5.42% | RPMI-8226 leukemia -26.8% | OVCAR-8 ovarian -80.5% | OVCAR-5 ovarian -61.8% | OVCAR-4 ovarian -67.6% | SK-OV-3 ovarian -95.2% | OVCAR-3 ovarian -92.9% | NCI/ADR-RES ovarian -23.1% | T-47D breast -40.4% | BT-549 breast -92.3% | MDA-MB-435 melanoma -82.8% | MCF7 breast -55.4% | HCT-116 colon -77.9% | HCC-2998 colon -85.7% | KM12 colon -85.1%

O=C(NCCCCC(c1ccc(F)cc1)c1ccc(F)cc1)Nc1ccc([N+](=O)[O-])c(C(F)(F)F)c1
active: 786-0 renal -15% | SN12C renal 7.2% | ACHN renal -2.96% | CAKI-1 renal -3.31% | A498 renal -9.75% | RPMI-8226 leukemia -39.3% | OVCAR-8 ovarian 5.42% | SK-OV-3 ovarian -33% | OVCAR-3 ovarian 1.5% | NCI/ADR-RES ovarian -4.02% | T-47D breast -10.4% | BT-549 breast -28% | MDA-MB-435 melanoma -21.3% | MCF7 breast 1.44% | HCT-116 colon -58.2% | HCC-2998 colon 7.86% | KM12 colon 2.48%
inactive: TK-10 renal 10% | OVCAR-5 ovarian 11.8% | OVCAR-4 ovarian 11.5%

C#CC[Se]C(=O)c1ccc(C(=O)[Se]CC#C)s1
inactive: 786-0 renal 82.2% | SN12C renal 85.9% | TK-10 renal 84.8% | ACHN renal 43.6% | CAKI-1 renal 106% | A498 renal 101% | RPMI-8226 leukemia 86% | OVCAR-8 ovarian 75.6% | OVCAR-5 ovarian 81.3% | OVCAR-4 ovarian 103% | SK-OV-3 ovarian 110% | OVCAR-3 ovarian 84.5% | NCI/ADR-RES ovarian 76.1% | T-47D breast 88.8% | BT-549 breast 101% | MDA-MB-435 melanoma 95.8% | MCF7 breast 91.5% | HCT-116 colon 14% | HCC-2998 colon 94.7% | KM12 colon 42.8%

COc1cc2cc(C(=O)N3C[C@@H](CCl)c4c3cc(OC(=O)N3CCN(C)[C@@H]5CSSC[C@@H]53)c3ccccc43)[nH]c2c(OC)c1OC
inactive: TK-10 renal 13.8%
active: 786-0 renal -9.47% | SN12C renal -44.6% | ACHN renal -41.3% | CAKI-1 renal -0.707% | A498 renal -22.4% | RPMI-8226 leukemia -20.4% | OVCAR-8 ovarian -3.43% | OVCAR-5 ovarian -6.69% | OVCAR-4 ovarian -6.86% | SK-OV-3 ovarian -6.59% | OVCAR-3 ovarian -15.8% | NCI/ADR-RES ovarian -22.2% | T-47D breast -5.73% | BT-549 breast -82.6% | MDA-MB-435 melanoma -86.8% | MCF7 breast -8.94% | HCT-116 colon 5.27% | HCC-2998 colon -53.8% | KM12 colon 0.977%

O=C(/C=C/c1ccc(Br)cc1)c1nc2ccccc2n1Cc1ccc(Br)cc1
inactive: TK-10 renal 23.8% | CAKI-1 renal 16% | A498 renal 82.7% | OVCAR-4 ovarian 35.5% | SK-OV-3 ovarian 79.1% | KM12 colon 22.5%
active: 786-0 renal -81.3% | SN12C renal 8.28% | ACHN renal -38.2% | RPMI-8226 leukemia -9.14% | OVCAR-8 ovarian -18% | OVCAR-5 ovarian -43.4% | OVCAR-3 ovarian -46.9% | NCI/ADR-RES ovarian -38.2% | T-47D breast 1.99% | BT-549 breast -66.2% | MDA-MB-435 melanoma -38.5% | MCF7 breast 3.68% | HCT-116 colon -80.9% | HCC-2998 colon -89.6%

C=CC[Se]C(=O)c1cncc(C(=O)[Se]CC=C)c1
inactive: A498 renal 29.9%
active: 786-0 renal -97.3% | SN12C renal -95.6% | TK-10 renal -20.3% | ACHN renal -12.9% | CAKI-1 renal -8.92% | RPMI-8226 leukemia -42.2% | OVCAR-8 ovarian -87.3% | OVCAR-5 ovarian -86.6% | OVCAR-4 ovarian -62.8% | SK-OV-3 ovarian -92.2% | OVCAR-3 ovarian -89.5% | NCI/ADR-RES ovarian -70.2% | T-47D breast -42.2% | BT-549 breast -94.9% | MDA-MB-435 melanoma -62.9% | MCF7 breast -42.7% | HCT-116 colon -86.4% | HCC-2998 colon -92.6% | KM12 colon -73.1%

CC(=O)Oc1ccccc1C(=O)[Se]C(=NC(C)C)NC(C)C
active: 786-0 renal -95.9% | SN12C renal -78.7% | TK-10 renal -98.5% | ACHN renal -80.8% | CAKI-1 renal -98.5% | A498 renal -24.8% | RPMI-8226 leukemia -20% | OVCAR-8 ovarian -86.3% | OVCAR-5 ovarian -66.5% | OVCAR-4 ovarian -56% | SK-OV-3 ovarian -95.6% | OVCAR-3 ovarian -93.7% | NCI/ADR-RES ovarian -25.3% | T-47D breast -45.6% | BT-549 breast -94.7% | MDA-MB-435 melanoma -94.1% | MCF7 breast -55% | HCT-116 colon -82.4% | HCC-2998 colon -91% | KM12 colon -89.6%
